# Screens deposited in PubChem BioAssay by several laboratories.
# In the library only some 4.7% were active in any assay of this set; here they are far more common.
# EBI2 block: EBI2 receptor antagonists, beta-arrestin recruitment, primary screen, cell-based, luminescence, 7a,25-OHC stimulation, uHTS; 7a,25-OHC stimulated; G-protein coupled receptor 183 (Homo sapiens), P32249; 360,000 compounds, 0.81% hits; inhibition, % at 5 µM; in the data active = inhibition above about 38%;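 note: enzyme fragment complementation signal reports receptor beta-arrestin coupling in cells; 0% = agonist plus DMSO wells and 100% = wells without agonist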
# Target sequence (P32249 whole entry, looked up, the tested form may be a part): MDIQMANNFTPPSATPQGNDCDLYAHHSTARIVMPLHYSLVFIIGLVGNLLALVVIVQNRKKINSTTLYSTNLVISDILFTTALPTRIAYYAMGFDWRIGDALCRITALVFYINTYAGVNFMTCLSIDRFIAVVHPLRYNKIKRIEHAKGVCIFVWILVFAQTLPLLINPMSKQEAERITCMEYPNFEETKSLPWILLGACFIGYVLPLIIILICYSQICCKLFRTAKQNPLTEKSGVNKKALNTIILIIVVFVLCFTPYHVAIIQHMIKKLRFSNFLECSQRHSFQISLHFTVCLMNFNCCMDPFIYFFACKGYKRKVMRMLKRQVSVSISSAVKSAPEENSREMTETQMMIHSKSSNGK
# tim10-1 inh: growth inhibitors of tim10-1 mutant yeast, primary screen, luminescence, uHTS. S. cerevisiae tim10-1 ts strain growth, BacTiter-Glo, 24 h. inhibition, % at 20 µM. 330,000 compounds, 2.2% hits. AID 463190, 2010;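 active = inhibition of at least 40%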;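 note: mutant grown at 25 °C; 0% = DMSO wells with yeast and 100% = wells holding no yeast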
# PfHsp90 yeast 2: growth inhibition of PfHsp90-expressing yeast, primary screen, antimalarial PfHsp90 inhibitor project, S. cerevisiae, BacTiter-Glo luminescence, single point, set 2; BacTiter-Glo ATP, 48 h; yeast lacking PDR1 and PDR3 efflux regulators; inhibition, % at 9.4 µM; 310,000 compounds, 0.32% hits;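 active = every replicate shows inhibition above about 80%, whatever the replicate mean, limit read from the data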;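 note: 0% = DMSO neutral controls and 100% = 20 µM radicicol positive controls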
# tim23-1 inh: growth inhibitors of tim23-1 mutant yeast, primary screen, luminescence, uHTS. inhibition, % at 20 µM. S. cerevisiae tim23-1 growth, BacTiter-Glo luminescence, 24 h. 330,000 compounds, 1.3% hits. AID 463212, 2010;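 active = growth inhibition of the mutant yeast at or above 50%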;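 note: temperature-sensitive mutant grown at 25 °C; plate controls were DMSO-treated mutant yeast for no effect and medium wells lacking yeast for full effect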
# TIM10 inh: growth inhibitors of isogenic TIM10 control yeast, primary screen, counter-screen for tim10-1 yeast inhibitor project, luminescence, uHTS; S. cerevisiae TIM10 strain growth, BacTiter-Glo luminescence, 24 h; inhibition, % at 10 µM; 330,000 compounds, 1.4% hits;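 active = inhibition of 40% or more at the single tested concentration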;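 note: wild-type TIM10 isogenic control strain grown at permissive 25 °C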
# SKKanGAS inh: S. pyogenes SKKanGAS growth inhibitors in kanamycin, primary screen, streptokinase expression inhibitor project, SKKanGAS strain, BacTiter-Glo luminescence | 300,000 compounds, 1.3% hits | 6 h | inhibition, % at 7.5 µM;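 active = mean replicate score, as percent of positive control median, at least 50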;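 note: strain carries kanamycin resistance gene driven by streptokinase promoter and grows in 40 µg/ml kanamycin; loss of luminescence reflects streptokinase promoter inhibition or plain growth inhibition; 0% = median of DMSO wells and 100% = positive control at its reference dose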
# Active calls of the source: *; / = no result shown.
SMILES,EBI2 block,tim10-1 inh,PfHsp90 yeast 2,tim23-1 inh,TIM10 inh,SKKanGAS inh
Cc1cc(C)c2c(ccc3ccccc32)n1,0.6,/,7.0,/,/,/
Cc1nc2nc(C)c(NS(=O)(=O)c3ccc4c(c3)CCCC4)c(=O)n2[nH]1,-0.2,18.2,0.5,18.0,0.4,3.3
CCN(CC(=O)NC1CCS(=O)(=O)C1)Cc1nc2c(Br)cc(Br)cc2c(=O)[nH]1 (stereo not drawn),-2.5,1.2,-17.5,12.5,-9.1,6.5
N#C/C(=C(/O)c1ccccc1F)c1nc2cc(C(F)(F)F)ccc2s1,-1.2,8.2,14.6,16.6,-1.0,11.5
CC(=O)Oc1ccc([C@@H]2COc3c(ccc4c3C=CC(C)(C)O4)C2)c(OC(C)=O)c1,-0.5,3.1,-77.0,11.3,6.1,8.9
CC12CCC(C(=O)Nc3cccc(Cl)c3Cl)([C@H](Br)C1=O)C2(C)C (stereo partly drawn),6.6,16.8,-21.0,16.5,15.3,54.5*
CC(=O)N1CCN(C(=O)c2ccc(Oc3ccccc3)cc2)CC1,2.5,0.0,-7.0,0.3,-4.6,3.3
Cc1ccccc1N=Cc1cccc(O)c1O,-7.0,8.4,1.1,34.7,9.5,1.0
COc1ccc(OC)c(NC(=O)C(=O)NNC(=O)COc2ccc(Br)cc2C)c1,9.8,0.8,-12.3,-7.4,1.5,121.4*
CCOC(=O)Nc1ccc2c(COC(=O)CNS(=O)(=O)c3cccc(Br)c3)cc(=O)oc2c1,-5.0,2.8,0.7,-7.4,-13.1,-3.9
COc1ccc(-c2cc(-c3ccc(OC)cc3)[nH]n2)cc1,16.6,19.0,-0.1,44.0,31.3,12.3
COc1ccc2nc(-n3c(O)c(C4=c5ccccc5=NC4=O)[nH]c3=S)sc2c1,1.2,/,-7.8,/,/,104.0*
N#Cc1nc(COc2ccccc2)oc1N1CCN(Cc2ccccc2)CC1,36.6,29.7,8.3,33.5,19.9,31.4
CN1CCN(c2nc(C(N)=O)cc(-c3ccccc3)n2)CC1,2.9,-2.4,-40.9,8.3,-3.7,16.3
Cc1nc(N)nc(N)c1CCCc1ccc(Cl)c(Cl)c1,-15.1,12.9,-7.2,18.9,22.6,109.0*
O=C(Nc1nc(-c2ccccn2)cs1)c1ccc(S(=O)(=O)N2CCCCC2)cc1,/,7.1,/,40.0,16.7,84.2*
Cc1cc(C)c2nc(NNC(=O)c3cc(=O)c4ccccc4o3)sc2c1,-2.7,12.4,-69.4,27.1,-29.8,84.8*
CC(C)COc1ccc(-c2nn(-c3ccccc3)cc2C(=O)Nc2nccs2)cc1,11.8,32.3,-7.9,-6.7,5.7,96.2*
O=C(NC(=S)Nc1ccccc1N1CCCCC1)c1ccc(F)cc1Cl,6.3,33.8,-12.5,41.4,33.3,49.6*
O=C(c1ccc(Cl)cc1)[C@@H]1[C@@H]2C(=O)N(c3cccc4ccccc34)C(=O)[C@@H]2C2c3ccccc3C=NN21 (stereo partly drawn),11.4,18.2,10.3,18.6,22.4,1.5
CC(Oc1ccc(Br)cc1Br)C(=O)Nc1cccnc1Cl (stereo not drawn),5.4,7.8,-10.1,25.7,3.8,/
CCOc1cc(/C=N/NC(=O)c2cccnc2)cc(Br)c1OCC(N)=O,-11.6,-2.2,-6.6,5.0,-2.9,19.9
O=C1C=C(c2cccc3c2Oc2ccccc2S3)C[C@@H](c2ccc(Cl)cc2)C1,14.2,15.7,/,16.7,1.5,/
CCCSc1nsc(NC(=O)Nc2ccc(F)cc2F)n1,-3.2,32.9,5.4,25.1,-1.4,64.0*
CCOC(=O)c1cnc(-n2nc(C)cc2C)nc1Nc1ccc(OC)cc1,11.9,13.5,-10.7,45.1,19.5,66.5*
SMILES,EBI2 block,tim10-1 inh,PfHsp90 yeast 2,tim23-1 inh,TIM10 inh,SKKanGAS inh
Cc1cc(C)nc(NC(=O)c2cc(-c3ccc(C)s3)nc3ccccc23)c1,3.2,24.5,17.8,20.6,11.0,14.7
Cc1cc(C)c2nc(SCC(=O)N3CC(=O)Nc4ccccc43)c(C#N)cc2c1,49.1*,25.9,/,9.4,32.0,23.9
CCc1ccc(/C(C)=N/NC(=O)CNC(=O)/C=C/c2ccco2)cc1,-9.6,6.9,-25.9,7.5,13.3,-0.9
COC(=O)c1cc(=O)n(Cc2ccc3c(c2)OCO3)c(=Nc2ccc(F)c(Cl)c2)s1,63.9*,19.3,-6.3,27.4,16.9,0.3
COc1ccc(C(=O)c2ccc(N3CCN(C4CC(=O)NC4=O)CC3)cc2)cc1F (stereo not drawn),-0.1,8.7,3.7,14.5,-7.1,73.2*
O=C(COc1ccc(Cl)cc1)Nc1nnc(-c2ccc3c(c2)CCCC3)o1,-1.6,-12.5,-37.6,3.7,-7.6,97.3*
CN(/N=C/c1ccc(O)cc1O)c1nc(-c2ccccc2)cc(-c2ccccc2)n1,-21.0,23.1,-14.0,24.1,18.0,71.1*
Cc1ccc(C)c(-c2csc(N)c2C(=O)OC(C)C)c1,16.6,17.3,4.8,16.3,-2.4,52.8*
CCn1c(SCC(=O)Nc2ccc(N3CCOCC3)cc2)nnc1-c1ccco1,-12.8,11.0,-16.6,9.5,16.0,-4.2
CCN(CC(=O)NC(C)(C)C)Cc1nc2c(Br)cc(Br)cc2c(=O)[nH]1,7.3,19.5,6.0,24.0,2.7,51.0*
O=C1C=C(Nc2ccccc2O)c2ccccc2C1=O,-9.6,14.9,-0.9,15.1,20.3,51.5*
CN(NC(=O)c1ccc(Cl)cc1)c1ncc(C(F)(F)F)cc1Cl,4.5,8.0,-13.3,17.9,9.2,-3.5
O=C(Nc1nc2ccccc2n1CCOc1ccc(Cl)cc1)c1ccco1,6.6,33.7,-8.0,17.5,23.8,90.5*
COc1ccc(S(=O)(=O)N2CCN(Cc3cccnc3)CC2)cc1,6.0,-15.3,15.4,0.3,-0.4,-4.0
CCN(CC(=O)Nc1c(F)cccc1F)C(=O)c1ccc2c(c1)C(=O)N(c1ccccc1C)C2=O,-1.8,/,/,/,/,/
Cc1c(/C=N/Nc2nc3ccccc3[nH]2)c2ccccc2n1C,39.5,18.3,4.0,18.0,-40.8,88.2*
COc1ccc(NC(=O)c2ccc(S(=O)(=O)N3CCOCC3)o2)cc1,0.8,-9.3,4.0,-2.3,-11.8,-8.0
CC(C)C1CC(CCN)(Cc2ccccc2)CCO1 (stereo not drawn),12.5,-10.9,-6.7,14.4,0.9,6.8
COCCCn1c(O)c(/C=C2\N=C(C#N)C(=Nc3ccc(C)cc3)O2)sc1=S,-5.2,8.8,0.3,12.8,11.3,53.1*
CCn1c(O)c(N=Nc2ccc3ccccc3n2)c2ccccc21,29.2,15.6,-15.0,14.7,18.2,5.7
CCCN1C(=O)/C(=C/C=C2\N(CC)c3ccccc3C2(C)C)SC1=S,37.1,26.2,12.7,7.6,7.7,2.1
Cc1ccc(N=Nc2ccc(O)c3ncccc23)cc1C,14.2,37.9,-57.7,17.8,-0.2,88.4*
CC(=O)OCC1OC(n2cc(F)c(=O)[nH]c2=O)C(OC(C)=O)C1OC(C)=O (stereo not drawn),-11.3,2.9,1.0,8.4,9.7,11.6
